# Only some compounds are listed: those with a hit (about 19% of all), similar ones and a draw of the others.
# ELG1 DNA repair – ELG1-dependent DNA repair inhibition | HEK293T ELG1-luciferase reporter, luminescence, 16 h; DNA damage induced by 5-fluorouridine | Potency, µM (doses to about 46.1 µM), hits mostly inhibitors | 330,000 tested, 2.3% active | AID 504467; note: nearly all actives have a fitted effect of over 55% in size
#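 Step one: seed 2,000 cells per well. Step two: pin-transfer compound or DMSO alongside 5-fluorouridine. Step three: incubate 16 hr, 37 °C, 5% CO2. Step four: add ONE-Glo, wait 30 min, read luminescence.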
# IL1B secr inh – inflammasome signaling inhibition, IL-1 beta readout | THP-1 LPS/ATP IL-1B secretion, AlphaLISA, 16 h; active compounds read low | activity change, % at 57.5 µM | 360,000 tested, 4.7% active | AID 743279; in the data active = activity change below about -50%; inconclusive = mostly about -30% to -49%
#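 Secreted IL-1B measured by AlphaLISA bead assay after 16 h compound exposure of THP-1 cells; compounds (final up to 57.5 uM) added 1 h before LPS (250 ng/mL) and ATP (1.25 mM) stimulation; lower signal means less secretion.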
# DT40 TDP1 CPT – growth inhibition of DT40 Tdp1-/-;hTDP1 cells with camptothecin (screen for TDP1 inhibitors); Potency, µM (top dose mostly 46.2 µM), usual class: inhibitors; chicken DT40 Tdp1-/-;hTDP1 cells + 20 nM CPT, ATP luminescence, 48 h; 420,000 tested, 12% active; note: nearly all actives have a fitted effect of over 55% in size
#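 Chicken DT40 Tdp1-/- cells complemented with human TDP1, 400 cells/well, exposed to compounds plus 20 nM camptothecin for at least 48 h at 37 C; viability read as ATP content by CellTiter-Glo luminescence.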
# HT1080 IDH1KD tx – kills HT-1080 cells with IDH1 knockdown; HT-1080 IDH1 knockdown viability, ATP luminescence, 48 h; Potency, µM (doses to about 46.1 µM), most hits filed as cytotoxic; 360,000 tested, 2% active
#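 Knockdown cells (IDH1KD HT-1080) received compounds 2 h after plating at 750 cells/well and were kept 48 h at 37 °C in 5% FBS RPMI. A CellTiter-Glo luminescence read gave % activity for curve fitting.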
# TDP1 cell noCPT – qHTS for Inhibitors of human tyrosyl-DNA phosphodiesterase 1 (TDP1): qHTS in cells in absence of CPT; DT40 Tdp1-/- hTDP1 cells, no CPT, ATP luminescence, 48 h; Potency, µM (series often up to 46.2 µM), most hits filed as inhibitors; 420,000 tested, 15% active; note: nearly all actives have a fitted effect of over 55% in size
#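 Stably hTDP1-transfected Tdp1-null chicken DT40 cells were treated with library compounds minus camptothecin and grown for at least 48 hr at 37 °C, after which cellular ATP was quantified by luminescence.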
# HT1080-NT tox – kills 2HG-producing HT-1080-NT fibrosarcoma cells. HT-1080-NT fibrosarcoma viability, CellTiter-Glo ATP luminescence, 48 h. Potency, µM (highest dose often 46.1 µM), usual class: cytotoxic. 360,000 tested, 1.6% active;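 note: NT is the 2HG producing partner of a matched IDH1 knockdown line; nearly all actives have a fitted effect of over 55% in size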
#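 750 cells/well, RPMI + 5% FBS; 2 h settle, compound pin-transfer, 48 h at 37 degrees C. CellTiter-Glo 10 min RT, luminescence. Normalized to DMSO and media-only wells.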
# A number is an active result; . = inactive; ? = inconclusive; / = no result shown; [ ] = remark or other dose. Unless noted, calls come from the whole dose curve; as a rule, active = well fitted curve in the direction sought with a large enough effect; inconclusive = small, poorly fitted or top-dose-only effect, or another doubt; inactive = no such curve, though single readings can be large; an effect the other way counts as inactive or inconclusive.
SMILES,ELG1 DNA repair,IL1B secr inh,DT40 TDP1 CPT,HT1080 IDH1KD tx,TDP1 cell noCPT,HT1080-NT tox
Cc1nn(-c2ccccc2)c2nc(N)c(C#N)c(-c3ccc(F)cc3)c12,?,?,18.4µM,.,25.9µM,.
CC(=O)c1c(C)[nH]c(C(=O)OCc2ccccc2F)c1C,?,.,14.6µM,.,20.6µM,.
O=C(NCc1ccco1)/C(=C/c1ccc(C(F)(F)F)cc1)c1nc2ccccc2[nH]1,?,-73.4,?,.,?,.
CCn1c(=O)n(CC)c2cc(S(=O)(=O)N3CCc4ccccc43)ccc21,16.4µM,.,13µM,?,18.4µM,10µM
O=C(Nc1ccc(Cl)cc1)/C(=C/c1cccc(O)c1)c1nc2ccccc2s1,26µM,-101,5.2µM,4.1µM,4.6µM,4.6µM
CC(C)(C)OC(=O)N(CCc1ccccc1)Cc1ccccc1OCc1cccc(NC(=O)C2CCC2)c1,/,.,16µM,.,13µM,.
C=CCN1[C@@H](C(C)C)COCCS1(=O)=O,/,/,.,/,.,/
CCOC(=O)c1ccc(NC(=O)c2ccccc2N(C)S(=O)(=O)c2ccccc2)cc1,?,.,18µM,.,?,.
COc1cc(NC(=O)Cn2c(=O)ccc3cc(S(=O)(=O)N4CCCC4)ccc32)cc(OC)c1,/,/,?,/,15µM,/
CCOC(=O)N1CCN(C(=O)CSCC(=O)Nc2nc(-c3ccc(Cl)s3)cs2)CC1,16µM,.,15µM,?,18µM,.[9.24 µM]
O=S1(=O)N[C@@H](CC2CCCCC2)COc2cc(Br)ccc21,.,.,15µM,.,?,?
CCOC(=O)/C(C#N)=C/c1c(N2CCN(c3ccccc3)CC2)nc2ccccn2c1=O,?,.,?,.,.,.
O=C1NC(=O)C2(CCCC2)N1,/,.,.,.,.,.
O=C(Nc1nccs1)c1cccc(N2C(=O)c3cccc4c([N+](=O)[O-])ccc(c34)C2=O)c1,.,-106,5.2µM,16µM,3.7µM,21µM
COc1ccc(Nc2ncc(C(=O)N3CCN(c4cccc(Cl)c4)CC3)c3ccccc23)cc1,/,/,14.6µM,/,4.61µM,/
COc1ccc(N=C2S/C(=C\c3ccc(C)s3)C(=O)N2CC(C)C)cc1,.,.,.,.,.,.
CCc1nc2ccc(C(=O)Nc3cc(-c4ccccc4)ccc3OC)cn2c1N(C)CCC(C)C,/,?,18.4µM,?,20.6µM,?
CCOc1ccccc1NC(=O)C(c1ccccc1)N1CCN(C(=O)c2ccco2)CC1 (stereo unspecified),.,.,.,.,?,.
CCN1CCc2nc(N)oc2CC1,?,.,.,.,.,?
CS(=O)(=O)c1ccc2nc(NC(=O)c3cc(-c4ccccc4)nn3-c3ccccc3)sc2c1,7.31µM,.,?,.,?,.
COc1ccc(C)cc1NC(=O)c1cc(S(=O)(=O)NCCC2=CCCCC2)ccc1F,/,/,21µM,/,?,/
N=C(N)SCCc1cccc(CCSC(=N)N)c1,/,.,16µM,.,16µM,.
Cc1cc(CNC(=O)c2cc(-c3ccccc3)nc3ccccc23)nn1C,?,.,?,.,21µM,.
CC(C)c1ccc(CC(=O)N2CCC2(C)C(=O)NCCC#N)cc1 (stereo unspecified),/,.,.,.,.,.
COCCNC(=O)C1(C)CCCN(Cc2ccc(-n3ccnc3)cc2)C1 (stereo unspecified),/,.,.,.,.,.
SMILES,ELG1 DNA repair,IL1B secr inh,DT40 TDP1 CPT,HT1080 IDH1KD tx,TDP1 cell noCPT,HT1080-NT tox
COC(=O)c1scc(-c2ccc(C)cc2)c1S(=O)(=O)N1CCN(c2cccc(Cl)c2)CC1,/,/,18µM,/,18µM,/
CC(=O)c1cccc(OCC(=O)Nc2cccc(C(=O)Nc3c(C)n(C)n(-c4ccccc4)c3=O)c2)c1,?,.,13µM,.,?,.
CSCCC(NC(=O)c1ccccc1Br)C(=O)N1CCN(C(C)=O)CC1 (stereo unspecified),.,.,.,.,.,.
COC(=O)c1ccccc1C(=O)N1CCOc2ccc(CN3CCN(c4ccccn4)CC3)cc2C1,/,/,.[9.04 µM],/,.,/
CCCCCCCCCCCCCCCC(=O)NCCc1c[nH]c2ccccc12,.,.,.,.,.,.
COc1ccc(CN2CCC2(C)C(=O)Nc2ccc(OC)c(OC)c2)cc1 (stereo unspecified),/,.,?,.,?,.
O=C(C[n+]1cc(-c2ccc(F)cc2)n2c1CCC2)OCc1ccccc1,.,.,.,.,.,.
CCOc1ccc(NC(=O)c2nc(S(=O)(=O)Cc3ccc(F)cc3)ncc2Cl)cc1,/,/,0.5µM,/,0.4µM,/
CN(C)CCCN(C(=O)c1ccc(S(=O)(=O)N2CCCCCC2)cc1)c1nc2c(F)cc(F)cc2s1,?,-85.8,?,.,16.4µM,.
N#C/C(=C\c1ccc(Oc2ccc(C(F)(F)F)cc2[N+](=O)[O-])cc1)c1nc2ccccc2[nH]1,?,.,.,.,21µM,.
CC(=O)NC(Cc1ccc(C)cc1)C(=O)NC1CCN(S(=O)(=O)c2ccccc2)CC1 (stereo unspecified),.,.,.,.,.,.
O=C(CSC1CS(=O)(=O)c2cc([N+](=O)[O-])ccc21)NNC(=O)c1ccc(Cl)cc1 (stereo unspecified),.,.,5.2µM,.,2.3µM,.
CSc1cccc(NC(=O)C(c2ccccc2)N2Cc3ccccc3C2=O)c1 (stereo unspecified),/,/,.,/,.,/
C(=Nc1ccc(/C=C/c2ccnc3ccccc23)cc1)c1ccco1,/,/,16µM,/,13µM,/
O=C(NCc1cccnc1)c1cnn(-c2nccc(-c3cccs3)n2)c1C1CC1,/,/,.[9.04 µM],/,?,/
O=C(N/N=C/c1ccccc1Cl)c1cccc(F)c1,?,?,.,.,.,.
COc1ccc(C(=O)c2sc3nc(C)cc(-c4cccs4)c3c2N)cc1OC,?,-79.8,?,.,23.1µM,.
CCOc1ccc(-c2cc3nc(C4CCN(C(=O)OC(C)(C)C)CC4)c(C(=O)Nc4cccc(C(F)(F)F)c4)cn3n2)cc1,/,/,16µM,/,?,/
Cc1nn(Cc2ccc(F)cc2)c2sc(C(=O)Nc3nccs3)cc12,?,.,.,.,.,.
COc1ccccc1-n1ncc2c(=O)[nH]c(SCC(=O)Nc3cccc(F)c3)nc21,/,/,.,/,.,/
CCc1cccc(NC(=O)CN(c2ccc(C)cc2)S(=O)(=O)c2cccs2)c1,/,/,?,/,16µM,/
COc1cc(C2c3c(-c4ccccc4O)n[nH]c3C(=O)N2Cc2ccco2)cc(OC)c1OC (stereo unspecified),.,.,.,.,.,.
COCCn1c(C)cc(C(=O)CSc2nc3ccccc3s2)c1C,?,.,13µM,?,18µM,?
COc1ccccc1C(=O)Nc1ccc2c(c1)nc(CCNC(=O)c1ccco1)n2C,.,.,1.3µM,4.6µM,0.92µM,?
C[C@@H]1C(=O)O[C@H]2C[C@@]34[C@H]5C[C@@H](C(C)(C)C)[C@]36[C@@H](OC(=O)[C@@H]6O)O[C@@]4(C(=O)O5)[C@]21O,.,.,.,.,.,.
CCC(C)NC(=O)Cn1ccc2cc(S(=O)(=O)N3CCCCC3)ccc21 (stereo unspecified),/,/,?,/,.,/
COC(=O)[C@]12CCCCC=C1N(CCc1ccc(OC)c(OC)c1)C(=O)[C@H](CC(=O)NCc1ccc(OC)c(OC)c1)C2,/,.,29.1µM,.,16.4µM,.

# Screens (PubChem)
